# Assay outcomes from PubChem.
# Myeloid diff 2 = promotes myeloid progenitor differentiation; calls only at 10 µM; ER-HoxA9 myeloid progenitors, lysozyme-GFP differentiation, flow cytometry; hit rate 1% among 360,000; AID 624256;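 active = normalized GFP-positive differentiation at or above the plate's own cutoff, the solvent-only control mean plus 3 SD; inconclusive = no clear call, values can overlap the other calls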;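 also: cells exposed to compound for four days before flow analysis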
# CIT2-GFP yeast = modulators of TOR pathway CIT2-GFP in S. cerevisiae. AID 2029. GFP response vs DMSO, % at 10 µM. hit rate 0.065% among 320,000. S. cerevisiae CIT2-GFP strain, flow cytometry, 3 h; 100 means same as DMSO wells;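 active = GFP response relative to DMSO above a set limit, near the screen mean plus 3 SD, cut at about 150% in these data; inconclusive = Fewer than 70 cells measured for a yeast strain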;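 also: ratio of well median GFP fluorescence to mean of DMSO wells on the plate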
# MEP2-GFP yeast = alters MEP2-GFP fluorescence in TOR pathway yeast screen | hit rate 0.51% among 330,000 | GFP response vs DMSO, % at 10 µM | S. cerevisiae MEP2-GFP strain, flow cytometry GFP, 3 h; 100% = DMSO control level;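 active = GFP response versus DMSO above a set limit, roughly screen mean plus 3 SD, cut at about 180% in these data; inconclusive = fewer than 70 cells counted for a yeast strain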;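 also: median GFP fluorescence of the barcode-gated MEP2-GFP cells per well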
# AGP1-GFP MLPCN = yeast TOR pathway AGP1-GFP modulation. S. cerevisiae AGP1-GFP multiplex flow cytometry, 3 h; GFP as percent of DMSO wells. GFP response vs DMSO, % at 10 µM. hit rate 0.02% among 320,000;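 active = GFP response relative to DMSO above a set limit, near screen average plus 3 SD, cut at about 150% in these data; inconclusive = fewer than 70 cells counted for the yeast strain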;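 also: median GFP channel fluorescence of the gated AGP1 strain per well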
# RPL19A-GFP yeast = alters RPL19A-GFP fluorescence in TOR pathway yeast screen; S. cerevisiae RPL19A-GFP strain, flow cytometry, 3 h; active compounds read low; percent response vs DMSO, % at 10 µM; hit rate 0.3% among 330,000; AID 2025;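 active = percent response vs DMSO below 50%; inconclusive = fewer than 70 events counted for the yeast strain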;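 also: median channel GFP fluorescence of the barcoded RPL19A-GFP strain; ratio of sample median GFP to plate DMSO average so 100% = DMSO; lower means less RPL19A-GFP as with rapamycin TOR inhibition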
# LAP4 TOR yeast = yeast TOR pathway LAP4-GFP modulation; GFP response vs DMSO, % at 10 µM; S. cerevisiae LAP4-GFP multiplex, flow cytometry GFP, 3 h; median GFP as percent of DMSO wells; hit rate 0.34% among 320,000; AID 2023;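 active = GFP response vs DMSO above a set limit, about the screen mean plus 3 SD, cut at about 150% in these data; inconclusive = under 70 cell events counted for the yeast strain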
# * = called active by the depositor; i = inactive; ? = inconclusive; . = not tested or not shown; + = active, no number; [ ] = another dose, or the depositor's remark. In the library only some 1.8% were active in any assay of this set; here they are far more common.
SMILES,Myeloid diff 2,CIT2-GFP yeast,MEP2-GFP yeast,AGP1-GFP MLPCN,RPL19A-GFP yeast,LAP4 TOR yeast
COc1cc(/C=C/C(=O)OCC(=O)Nc2c(C)n(C)n(-c3ccccc3)c2=O)ccc1O,i,91,98,95,93,102
CC(=O)c1nn(-c2cccc(Br)c2)cc1C(=O)c1ccc(Br)cc1,i,102,101,106,100,94
Cc1ccc(N(C(=O)CNC(=O)c2ccco2)C(C(=O)NC2CCCC2)c2cccnc2)c(C)c1 (configuration not stated),+,111,113,104,106,101
CN1C(=O)c2cccc3c(Cl)ccc(c23)C1=O,i,86,86,82,84,79
CCO[C@H]1OC(C(=O)NCc2nc3ccccc3[nH]2)=C[C@@H](c2ccc3c(c2)OCO3)[C@@H]1CCCO,i,79,94,82,93,105
CCOC(=O)N1CCN(S(=O)(=O)N2CCCC(C(=O)NCc3cccc(OC)c3)C2)CC1 (configuration not stated),+,?,152,13,56,88
CCc1noc(C)c1C(=O)Nc1nc(-c2ccc(Cl)cc2Cl)cs1,i,100,100,97,103,96
CCOC(=O)[C@@H]1[C@H]2COc3ccccc3[C@@H]2N2C(=O)N(c3ccc(C(F)(F)F)cc3)C(=O)[C@]12C,i,91,94,86,93,98
Cc1nc(C)c(C(=O)OCC(=O)Nc2ccccc2SCC#N)s1,+,97,103,100,100,105
CC(C)(C)c1ccc(S(=O)(=O)N2CC(C(=O)O)Oc3ccc(Cl)cc32)cc1 (configuration not stated),i,97,101,104,95,117
COc1cccc(/C=N/NC(=O)c2ccncc2)c1OC(=O)c1ccc(Br)cc1,i,?,122,?,17*[may fluoresce violet],78
CC(=O)C1=C(O)C(=O)N(CCCn2ccnc2)C1c1ccc(Br)cc1 (configuration not stated),+,102,105,100,104,98
COc1ccc(NC(=O)CCNS(=O)(=O)c2ccc(NC(C)=O)cc2)cc1Cl,i,102,111,99,107,101
Cc1ccc(S(=O)(=O)Oc2ccc(C)cc2/C=N/N=C2\NC(=O)C(C)S2)cc1 (configuration not stated),i,104,108,107,107,106
COc1cccc(NC(=O)CN2C(=O)c3cccnc3Oc3ccc(Cl)cc32)c1,i,98,111,101,100,100
Nc1nnc(SCc2ccccc2Cl)s1,i,?,222*[may fluoresce violet],?,46*[may fluoresce violet],88
Cc1ccc(S(=O)(=O)N2CCOC2CNC(=O)C(=O)NCCc2ccccc2)cc1 (configuration not stated),i,91,99,101,95,108
CC(C)C[C@H](NC(=O)N1CCn2c1nc1ccccc12)C(=O)NCc1ccco1,+,111,108,63,101,96
O=C(Nc1ccccc1)c1nnsc1S(=O)c1ccc(Cl)cc1 (configuration not stated),?,58,95,66,59,231*
CCC(C)NC(=S)Nc1ccc2nc(N3CCOCC3)cc(C)c2c1 (configuration not stated),i,121,143,95,103,106
S=c1nc(Cc2ccc(Cl)cc2)[nH]c2ccccc12,i,99,100,.,90,100
O=S1(=O)N=C(N2CCc3ccccc3C2)c2ccccc21,i,?,336*[may fluoresce violet],?,43*[may fluoresce violet],87
N#C/C(=N\Nc1ccc(S(=O)(=O)N2CCOCC2)cc1)C(N)=S,+,95,98,97,92,100
O=C(Cc1cc(=O)[nH][nH]1)N/N=C/c1ccccc1Cl,.,97,100,97,101,94
Cc1cc(C)c(S(=O)(=O)NCCC2CCCN2C)c(C)c1 (configuration not stated),i,87,101,100,98,119
SMILES,Myeloid diff 2,CIT2-GFP yeast,MEP2-GFP yeast,AGP1-GFP MLPCN,RPL19A-GFP yeast,LAP4 TOR yeast
O=C(Nc1cc(S(=O)(=O)Nc2ccccc2Cl)ccc1O)c1sc2cc(Cl)ccc2c1Cl,+,109,107,106,102,98
Cc1cc(SCc2ccccc2)nc(=O)[nH]1,i,?,204*[may fluoresce violet],21,65,86
CC(=O)Nc1ccc(NC(=O)C(C)Sc2nnc(-c3cccs3)o2)cc1 (configuration not stated),i,103,106,104,109,97
CS(=O)(=O)N1CCc2cc(C(=O)Nc3ccc(O)cc3)ccc21,i,108,103,104,103,96
CC(=O)C1=C(C)NC(SCC(=O)c2ccc(Cl)cc2)=C(C#N)C1c1ccco1 (configuration not stated),+,94,110,105,99,108
Cc1ccc(S(=O)(=O)N2CCC(n3nnc4cc(C)ccc43)CC2)cc1,i,101,106,112,104,99
COc1cccc2sc(=NC(=O)CS(=O)(=O)c3ccccc3)n(C)c12,i,.,.,.,.,.
CCO[C@@H]1OC(C(=O)NCc2nc3ccccc3[nH]2)=C[C@H](c2csc3ccccc23)[C@H]1CCCO,i,70,91,79,96,105
CCc1cccc(CC)c1NC(=O)c1cccc(NC(=O)c2ccccc2)c1,+,99,93,98,96,90
O=C(O)C1(c2ccccc2)CCN(S(=O)(=O)c2cccc(Cl)c2)CC1,i,?,194*[may fluoresce violet],?,33*[may fluoresce violet],57
Cc1cc(C)nc(NC(=O)/C=C/c2ccccc2Cl)n1,+,105,111,110,102,108
CC(C)C[C@H](NC(=O)OC(C)(C)C)C(=O)N1CCC(C(=O)O)CC1,i,?,371*[may fluoresce violet],?,42*[may fluoresce violet],84
COCCN1C(=O)CCC1(C)C(=O)NC(C)(C)C (configuration not stated),i,.,.,.,.,.
COc1cccc(CNc2ccccc2O)c1OCc1ccccc1F,+,.,98,80,87,86
COc1ccc(NC(=O)C2CCCN(S(=O)(=O)c3c(C)n[nH]c3C)C2)c(OC)c1 (configuration not stated),i,86,100,96,96,97
N=c1ccn(CC(=O)c2ccc(-c3ccccc3)cc2)cc1,.,109,101,106,89,154*
COC(=O)Cc1ccc(NC(=S)NC2CC2)cc1,+,101,99,102,99,102
COc1cccc(NS(=O)(=O)c2ccc3c(c2)n(C)c(=O)c(=O)n3C)c1,i,98,104,104,96,108
COc1ccc(N)cc1-n1c(C)ccc1C,+,92,100,95,94,93
COc1cc(NC(=O)[C@@H](NC(=O)N2CCn3c2nc2ccccc23)C(C)C)cc(OC)c1,+,93,91,92,94,83
O=C(O)c1ccc(CN2C[C@@H](CO)O[C@@H](n3cnc4c(Nc5ccccc5)ncnc43)C2)cc1,i,.,.,.,.,.
FC(F)(F)c1nc2nccnc2[nH]1,i,.,.,.,.,.
